Screening results (PubChem BioAssay)
In the library only some 0.45% were active in any assay of this set; here they are far more common.
PGK inhibitor = qHTS Assay to Find Inhibitors of Phosphoglycerate Kinase; Phosphoglycerate kinase, glycosomal (Trypanosoma brucei brucei), P07378; PGK/GAPDH coupled, Kinase-Glo luminescence, 60 min; Potency, µM (highest dose often 57.5 µM), without a hit: top-dose activity change, negative = inhibition, actives largely listed as inhibitors; hit rate 0.043% among 380,000; AID 602233, 2012; also: % is scaled to controls: 0 for no effect and ±100 for the full control effect; nearly all actives have a fitted effect of over 60% in size
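Recombinant glycosomal PGK reaction used 1,3-bisphosphoglycerate generated in-well by GAPDH (100nM final) in 100mM TEA pH 7.6, 5mM MgCl2, 0.01% Tween-20. After 60 minutes at room temperature, ATP was read by Kinase-Glo Plus luminescence end-point.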
BCR signal inh = qHTS Assay to Find Inhibitors of Chronic Active B-Cell Receptor Signaling; hit rate 0.05% among 340,000; ABC-DLBCL IkBa-CBG/CBR reporter, luminescence ratio, 4 h; Potency, µM (doses to about 46.1 µM), for the others: at the top dose activity change, negative = inhibition, usual class: inhibitors; active = well fitted inhibition curve with a large enough effect in the signal ratio, with a control signal flat, not every such curve was filed as active; inconclusive = small, poorly fitted or top-dose-only effect, or effect the other way, or a change in a side signal; the % refers to the signal ratio;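 also: plate controls were basal doxycycline-induced cells for no effect and cells given 10 µM MG132 for full effect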
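TMD8 human ABC-DLBCL cells with doxycycline-inducible IκBα–green luciferase fusion and unfused red luciferase, in 0.5% FBS medium; compounds up to 46 uM, 4 h at 37C. Green/red luminescence ratio, filter-overlap corrected, fitted to concentration-response curves.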
Pin1 inh = qHTS Assay to Find Inhibitors of Pin1; Peptidyl-prolyl cis-trans isomerase NIMA-interacting 1 (Homo sapiens), Q13526; Pin1 FP peptide displacement, HiFluor488, 10 min; Potency, µM (top dose mostly 115 µM), without a hit: at the top dose activity, negative = inhibition, most hits filed as inhibitors; hit rate 0.009% among 390,000; AID 504891, 2011; active = well fitted inhibition curve with a large enough effect in the polarisation, with a control signal flat, not every such curve was filed as active; inconclusive = small, poorly fitted or top-dose-only effect, or effect the other way, or a change in a side signal; inactive = no such curve, though single readings can be large or run the other way; the % refers to the polarisation; also: % is scaled to controls: 0 for no effect and ±100 for the full control effect
Target sequence (Q13526 whole entry, looked up): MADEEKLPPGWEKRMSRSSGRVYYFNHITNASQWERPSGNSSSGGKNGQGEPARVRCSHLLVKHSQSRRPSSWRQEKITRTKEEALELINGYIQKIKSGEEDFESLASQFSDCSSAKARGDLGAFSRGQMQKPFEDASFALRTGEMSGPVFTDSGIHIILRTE
FEN1 inh-1 = qHTS Assay for the Inhibitors of Human Flap endonuclease 1 (FEN1); Recombinant FEN1 flap cleavage, fluorescence, 15 min; Potency, µM (titrated, usually from 114 µM), inactives show at the highest dose activity change, negative = inhibition, most hits filed as inhibitors; hit rate 0.35% among 390,000; AID 588795, 2011; also: % is scaled to controls: 0 for no effect and ±100 for the full control effect; nearly all actives have a fitted effect of over 65% in size
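Steps: FEN1 (10 nM) dispensed; compound added by pin tool; 15 min at room temperature; substrate added to 50 nM final; reads at 0 min and 15 min; data normalized and fitted (four-parameter Hill).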
B2AR arrestin = qHTS assay of beta-arrestin-biased ligands of beta2-adrenergic receptor. beta-arrestin recruitment to beta2AR, cell-based reporter. hit rate 0.02% among 330,000. Potency, µM (titrated, usually from 46.1 µM), inactives show top-dose activation, hits mostly activators. Beta-2 adrenergic receptor (Homo sapiens), P07550. AID 492947, 2010;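 also: 0% = DMSO controls and full agonism = EC100 isoproterenol or metaproterenol; nearly all actives have a fitted effect of over 65% in size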
Target sequence (P07550 whole entry, looked up): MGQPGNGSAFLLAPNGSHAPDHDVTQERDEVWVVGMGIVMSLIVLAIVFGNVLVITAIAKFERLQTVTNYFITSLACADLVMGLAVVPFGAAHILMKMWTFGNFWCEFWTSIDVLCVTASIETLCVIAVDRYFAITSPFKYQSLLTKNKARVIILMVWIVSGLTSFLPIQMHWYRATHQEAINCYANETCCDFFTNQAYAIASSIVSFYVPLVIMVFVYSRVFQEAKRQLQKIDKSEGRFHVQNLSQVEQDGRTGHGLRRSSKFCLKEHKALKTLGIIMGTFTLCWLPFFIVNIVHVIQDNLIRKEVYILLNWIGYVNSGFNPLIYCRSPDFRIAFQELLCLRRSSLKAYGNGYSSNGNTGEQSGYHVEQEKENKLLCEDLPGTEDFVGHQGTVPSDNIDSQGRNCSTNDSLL
Anesthetic bind = qHTS Assay for Identification of Novel General Anesthetics. AID 485281, 2010. apoferritin/1-aminoanthracene competitive binding, fluorescence. hit rate 0.074% among 350,000. Potency, µM (series often up to 77.5 µM), for inactives: top-dose activity change, negative = displacement, actives largely listed as inhibitors; also: % is scaled to controls: 0 for no effect and ±100 for the full control effect; nearly all actives have a fitted effect of over 20% in size
Target sequence (P02791 2-175 limits assumed): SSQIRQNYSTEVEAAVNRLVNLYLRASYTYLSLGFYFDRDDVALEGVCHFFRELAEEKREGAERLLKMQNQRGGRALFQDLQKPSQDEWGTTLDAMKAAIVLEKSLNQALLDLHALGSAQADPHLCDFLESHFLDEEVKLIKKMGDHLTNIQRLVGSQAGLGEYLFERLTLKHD
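Read-out: endpoint 1-AMA fluorescence, excitation 380 nm and emission 535 nm, after compounds sit 10 min at room temperature with 10 uM horse-spleen apoferritin in 50% saturated 1-AMA/PBS. Values come from four-parameter Hill fits.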
FEN1 inh-2 = qHTS Assay for the Inhibitors of FEN1: Confirmatory Assay for Cherry-picked Compounds; shares compounds with FEN1 inh-1; FEN1 flap cleavage, TAMRA/BHQ2 fluorogenic DNA substrate; Potency, µM, actives largely listed as inhibitors; hit rate 79% among 880; AID 720498, 2013; also: nearly all actives have a fitted effect of over 60% in size
Numbers without * were called inactive; i = inactive; ? = inconclusive; · = no result shown; [ ] = another dose, or the depositor's remark. Unless noted, calls follow the shape of the dose curve; as a rule, active = well fitted curve in the direction sought with a large enough effect; inconclusive = small, poorly fitted or top-dose-only effect, or another doubt; inactive = no such curve, though single readings can be large; an effect the other way counts as inactive or inconclusive. Potency is read from the fitted curve at half-maximal effect.

SMILES | PGK inhibitor | BCR signal inh | Pin1 inh | FEN1 inh-1 | B2AR arrestin | Anesthetic bind | FEN1 inh-2
CN(C)CCCNc1ncnc2ccc(-c3ccc4c(c3)OCO4)cc12 | · | · | 2% | · | · | · | 30*
CC(C)c1ccc(N2C(=O)/C(=C/N(C)C)SC2=S)cc1 | -17% | ? | ? | 32µM* | -1% | -18% | 30*
CCCCC(=O)OCC(=O)C1(O)Cc2c(O)c3c(c(O)c2C(OC2CC(NC(=O)C(F)(F)F)C(O)C(C)O2)C1)C(=O)c1c(OC)cccc1C3=O (stereo not given) | -16% | · | ? | -32% | · | · | ·
Cc1cc(C)c2c(=N)c3ccccc3n(CCCCCCCCn3c4ccccc4c(=N)c4c(C)cc(C)nc43)c2n1 | 2% | · | ? | 7.1µM* | · | · | 5.4*
Nc1ccc2c(c1Cl)C(=O)c1ccc(N)c(Cl)c1C2=O | ? | 29% | ? | ? | -1% | -6% | ?
O=C(O)c1ccc(-n2cccc2/C=C2\SC(=O)N(Cc3ccc(Cl)cc3)C2=O)cc1 | · | · | · | · | · | · | 76*
O=C1CC(c2ccc(O)c(O)c2)Oc2c1ccc(O)c2O (stereo not given) | ? | 9% | ? | 3.5µM* | 0% | -12% | 34*
O=C(O)c1ccc2cccnc2c1O | -8% | ? | -1% | 22µM* | -1% | 0% | 7.6*
COc1cc(N/C(N)=N/c2nc(C)cc(C)n2)cc(OC)c1 | 4% | ? | 4% | ? | -1% | -14% | 54*
O=C(OCC(=O)c1cccs1)c1ccccc1 | -2% | ? | -5% | -8% | 0% | ? | ·
O=C1COc2ccc(C(=O)COC(=O)/C=C/c3ccc(Br)o3)cc2N1 | ? | ? | -14% | ? | 0% | · | ?
COc1cccc(C2c3c(ncn(-c4ccccc4)c3=N)Oc3ccc4ccccc4c32)c1 (stereo not given) | · | · | 41% | · | · | · | ·
O=C(Cn1cc(CNCc2ccccc2)nn1)Nc1cc(C(F)(F)F)ccc1Cl | · | · | -2% | · | · | · | ·
CC(=O)Nc1ccc(NC(=O)COC(=O)c2ccc([N+](=O)[O-])o2)cc1 | -7% | -1% | -2% | 20µM* | 0% | · | 15*
O=C(O)CC/C(=C\c1ccc(N2CCCC2)c([N+](=O)[O-])c1)c1nc2ccccc2s1 | ? | ? | · | ? | -1% | ? | ·
NC(N)=Nc1nc(-c2ccccc2)c2ccccc2n1 | -1% | ? | -6% | ? | -1% | -23% | ?
Nc1ccc(Br)c2cccnc12 | -5% | 0% | -4% | ? | 0% | -20% | 67*
Nc1nc(Nc2cc(F)cc(F)c2)nc(NC2CCCC2)n1 | · | · | -2% | · | · | · | ·
O=C(N/N=C/c1ccoc1)c1cc(O)cc(O)c1 | ? | ? | ? | ? | 0% | -6% | 67*
O=C(CSc1ccsc1[N+](=O)[O-])NCc1ccccc1 | -2% | -4% | 1% | -1% | 0% | -14% | ?
COc1cc(C(=O)NC2CCN(C)CC2)ccc1Nc1ncc2c(n1)N(C1CCCCC1)CCC(=O)N2C | -2% | · | 4% | ? | · | · | 38*
CCOc1cc(/C=C(\C#N)C(=O)Nc2cccc(C(=O)O)c2)ccc1OCc1ccccc1Cl | -23% | 12% | ? | ? | 0% | 5% | ?
COc1cccc2c1C(=O)c1c(O)c3c(c(O)c1C2=O)C[C@](O)(C(C)=O)C[C@H]3O[C@@H]1C[C@@H](N)[C@@H](O)[C@@H](C)O1 | -16% | ? | ? | ? | 0% | · | 38*
COc1cc(C(=S)N2CCN(c3ccccc3Cl)CC2)cc(O)c1O | -19% | ? | ? | ? | 9% | ? | 15*
CCOC(=O)c1sc2nc3c(SCC(=O)O)cc(C(=O)c4ccccc4O)cn3c(=O)c2c1C | 6% | 3% | · | ? | 0% | -7% | ·
SMILES | PGK inhibitor | BCR signal inh | Pin1 inh | FEN1 inh-1 | B2AR arrestin | Anesthetic bind | FEN1 inh-2
COc1ccc(/C=N/NC(=O)c2ccc(C)cc2)cc1CN1CCN(c2ccc(F)cc2)CC1 | -10% | -4% | -7% | -8% | 0% | -9% | ·
COc1cccc(N/N=C/c2cccc(Br)c2O)c1 | 1% | ? | 0% | -2% | -1% | 6% | ·
O=c1c2ccccc2nc2sc(Nc3ccc(Sc4ccccc4)cc3)nn12 | · | · | 35% | · | · | · | ·
Cc1ccc2c(c1)N(C)/C(=C/c1cccc[n+]1C)S2 | -3% | 3% | 0% | ? | 4% | -6% | 38*
CC(C)(C)n1ncc2c(=O)n(Cc3ccccc3C(F)(F)F)cnc21 | · | · | · | 10% | · | · | ·
N#Cc1ccccc1S(=O)(=O)N1CCN(S(=O)(=O)c2ccc3c(c2)OCCO3)CC1 | · | · | 7% | · | · | · | ·
Fc1cccc(CNc2ncnc3ccc(-c4ccc5c(c4)OCO5)cc23)c1 | -4% | ? | 0% | ? | 6% | · | ·
CN(C)CCCNC(=O)c1ccc(-c2cc(O)c3ncccc3c2)cc1 | 0% | ? | -7% | 50µM* | 0% | · | ?
CCC(=O)OC1(C)C(=O)C=C2C=C(C3CC3)OC=C2C1=O (stereo not given) | -14% | · | ? | ? | · | · | 85*
O=C(NC1CCc2ccccc21)c1cc(COc2ccc(F)cc2Cl)on1 (stereo not given) | -6% | ? | -5% | -6% | -1% | ? | ·
Cc1cc(C)c(NC(=O)COC(=O)c2ccc([N+](=O)[O-])s2)c(C)c1 | -6% | 1% | -2% | 1% | 0% | 7% | ·
CSc1ccc(/C=N/Nc2cccc(C(=O)O)c2)cc1 | ? | ? | 19µM* | 22µM* | 0% | -15% | 43*
CN(C)CCCOc1ccc(C(C)(C)c2ccccc2)cc1 | -8% | ? | -9% | -4% | 0% | 16µM* | ·
O=C(c1ccccc1)c1ccccc1N1C(=O)C=CC1=O | -3% | ? | 9% | -10% | 0% | 4% | ·
